# Assay results published in PubChem BioAssay AID2546 (National Center for Advancing Translational Sciences (NCATS), 2010).
# About 11,000 (3.5%) of roughly 310,000 compounds were called active. A call without a number means that no potency is given here. Inconclusive results (about 8%) are left out. This is one part of a sample in which actives are shown more often than they occur. Calls follow the shape of the dose curve; as a rule, active = well fitted inhibition curve with a large enough effect; inconclusive = small, poorly fitted or top-dose-only effect, or effect the other way; inactive = flat fitted curve, though single readings scatter.
# Test: VP16 counterscreen qHTS for inhibitors of ROR gamma transcriptional activity;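 also: Gal4-VP16 expression switched on by copper sulfate through the metallothionein promoter; nearly all actives have a fitted effect of over 50% in size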
# Details: Drosophila S2 Gal4-VP16 UAS-luciferase, luminescence, 20 h; series mostly up to 53.6 µM
# Text: NIH Molecular Libraries Probe Production Network [MLPCN]
# NIH Chemical Genomics Center [NCGC]
# Assay Provider: Dan Littman, New York University
# The retinoic acid-related orphan receptor (ROR) gamma is a transcription factor that has a central role in the differentiation of Th17 cells, a subset of T helper cells that secrete the inflammatory cytokines IL-17, IL-17F, and IL-22. Th17 cells have been implicated in graft versus host disease, autoimmune disease and asthma. ROR gamma is induced in naive T helper cells in the presence of TGF-beta combined with IL-6, IL-21, or IL-23, and thereafter directs the expression of the Th17 lineage cytokines. To identify nonspecific inhibitors, a Drosophila Schneider cell line was stably transfected with two vectors: a gene expressing a fusion of the Gal4 DNA binding domain and VP16 transactivation domain under the control of the metallothionine promoter and a Photinus luciferase reporter regulated by the Gal4 binding site enhancer, UAS. […] Small molecule inhibitors that inhibit components common to the RORgt and VP16 assays, such as the Gal4 DNA binding domain or the UAS luciferase reporter, will be active in both assays and thus scored as nonspecific.
# For screening, 600 cells in 4 uL/well were dispensed into white solid 1536-well plates (Grenier) using a solenoid-based dispenser. Following transfer of 23 nL compound or DMSO vehicle by a pin tool, the plates were incubated 1 hr at ambient temperature, and 1 uL/well copper sulfate (700 uM final concentration) was added. The plates were centrifuged 15 s at 1000 RPM and incubated 20 hr at ambient temperature. After addition of 1.5 uL Photinus luciferase detection reagent, the plates were incubated 10 min at ambient temperature and then read by a ViewLux (Perkin Elmer) to detect luminescence.
# Potency is read from the fitted curve at half-maximal effect.
row,Structure (SMILES),Potency
1,Cc1nn(Cc2ccccc2)c(Cl)c1C(=O)OC1CCOC1=O (stereo unspecified),inactive
2,O=C(N/N=C/c1c[nH]c2ccccc12)c1ccccc1O,6.31 µM (active)
3,CCc1ccc(CNC(=O)C2CCCN(c3nc4ccccc4o3)C2)cc1 (stereo unspecified),inactive
4,Cc1cccc(C)c1NC(=O)C(c1ccccc1)N1CC(=O)Nc2ccccc21 (stereo unspecified),inactive
5,CC(C)c1ccc(NC(=S)NC2CC3C=CC2C3)cc1 (stereo unspecified),11.2 µM (active)
6,Cc1ccc(-c2nn(-c3ccccc3)cc2/C=N/NC(=O)c2ccc3c(c2)OCO3)cc1,inactive
7,COC(=O)c1c(NC(=O)C2CC(C)=C(C)CC2C(=O)O)sc2c1CCCCC2 (stereo unspecified),inactive
8,COc1ccc(CN2CC(C(=O)NC3CCCCC3)CC2=O)cc1 (stereo unspecified),inactive
9,O=C(NCCc1ccccc1)c1ccc2c(c1)N(Cc1ccccc1)CCS2,inactive
10,COc1ccc(-c2c(C)cc3oc(=O)cc(-c4ccccc4)c3c2C)cc1OC,inactive
11,CCCCN(C)CCCNC(=O)c1cc(-c2cccs2)nc2ccccc12,inactive
12,Cc1cccc(C)c1OCCN1CCOCC1,inactive
13,CC1CC(C)CN(c2ccc(S(=O)(=O)N3CCOCC3)cc2)C1 (stereo unspecified),inactive
14,COc1ccc(NC(=O)c2cccc3c2C(=O)N(CC2CCCO2)C3)cc1OC (stereo unspecified),inactive
15,CCCn1c(C2CCCN2c2nc(-c3ccc(C)cc3)cs2)nc2cc(Cl)c(N3CCCCC3)cc21 (stereo unspecified),inactive
16,C/C=C/C=N/NC(=O)c1ccncc1,inactive
17,O=C(Nc1ccccc1-c1nc2ccccc2[nH]c1=O)c1cccs1,inactive
18,N#Cc1ccccc1S(=O)(=O)N1CCN(C(=O)c2cc(-c3ccccc3)nn2-c2ccccc2)CC1,inactive
19,CCOc1c(Br)cc(/C=C2\C(=O)N(CCC#N)N=C2C)cc1OC,11.2 µM (active)
20,Cc1nn(-c2ccccc2)c(C)c1C(=O)OCC(=O)NC(=O)NC1CCCCC1,inactive
21,COc1cccc2sc(NNC(=O)c3nc4ccccc4s3)nc12,2 µM (active)
22,Cc1ccc(NS(=O)(=O)c2ccc3c(c2)n(C)c(=O)c(=O)n3C)c(C)c1,inactive

row,Structure (SMILES),Potency
1,C=C(C)COc1ccc(-c2n[nH]c(C)c2-c2ccccc2)c(O)c1,3.16 µM (active)
2,CNC(=O)C1CCN(S(=O)(=O)c2c(C)noc2/C=C/c2cccc(C)c2)CC1,inactive
3,CC(=O)Nc1ccc(S(=O)(=O)N(C)CC(=O)NCCC2=CCCCC2)cc1,inactive
4,CC(=O)Nc1cc(C(=O)O)ccc1S(=O)(=O)c1ccc(Cl)cc1,inactive
5,N#Cc1ccc(C(=O)Nc2cccc3cccnc23)c(F)c1,inactive
6,CC(C)(COC(=O)Nc1ccccc1)COC(=O)Nc1ccccc1,inactive
7,CCOC(=O)C(Cc1ccccc1)NC(=O)CCC(=O)c1ccc(OC)cc1 (stereo unspecified),inactive
8,CCOc1ccc(N/C=C/C(=O)c2cc(OC)c(OC)c(OC)c2)cc1,inactive
9,CCCNC(=O)CSc1nc(Cc2ccccc2)nc2ccccc12,inactive
10,COc1ccc(N(CC(=O)Nc2cc(OC)ccc2OC)S(=O)(=O)c2c(C)noc2C)cc1,inactive
11,Cn1sc(NC(=O)c2ccccc2)nc1=O,inactive
12,CCn1c(/C=C/c2ccc([N+](=O)[O-])o2)nc2ccccc2c1=O,11.2 µM (active)
13,Cc1csc(NC(=S)Nc2cccc(Cl)c2)n1,1 µM (active)
14,O=C1C2CCCN2C(=O)N1CCCCN1CCN(c2cccc(C(F)(F)F)c2)CC1 (stereo unspecified),inactive
15,COc1ccccc1C(=O)OCC(=O)NCCNC(=O)COC(=O)c1ccccc1OC,inactive
16,CCCNC(=O)CCc1c(C)nc2c(c(C)nn2-c2ccc(C)cc2)c1C,inactive
17,CCNc1ncc2ncc(=O)n(Cc3cccc(OC)c3)c2n1,11.2 µM (active)
18,COc1cc(SC#N)ccc1N=Cc1c(C)[nH]n(-c2ccc(C)cc2)c1=O,5.62 µM (active)
19,Cc1c2cnn(CC(=O)NCCCN3CC(C)CC(C)C3)c(=O)c2c(C)n1Cc1ccc(Cl)cc1 (stereo unspecified),inactive
20,CCc1nc(NCCO)c(C#N)c2c1CCCC2,inactive
21,COc1ccc(NC(=O)CN2C(=O)COc3ccc(S(=O)(=O)N4CCOCC4)cc32)c(OC)c1,inactive
22,Cc1[nH]n(C(N)=S)c(=O)c1N=Nc1ccc(Cl)cc1Cl,2.82 µM (active)

row,Structure (SMILES),Potency
1,CS(=O)(=O)N1CCc2nc(-c3ccccc3)sc2C1,inactive
2,Oc1ccc2ccccc2c1N=Nc1nccs1,3.55 µM (active)
3,COc1cccc(N(CC(=O)NCCSc2ccccn2)S(C)(=O)=O)c1,inactive
4,C/C(=N\NC(=O)c1ccccc1C)c1ccc(N2CCOCC2)cc1,inactive
5,CC(C)[C@H](NC(=O)N1CCn2c1nc1ccccc12)C(=O)NCc1ccc2c(c1)OCO2,inactive
6,Cn1c(=O)c(=O)n(C)c2cc(S(=O)(=O)CCC(=O)N3CCCCC3)ccc21,inactive
7,COc1ccccc1-c1nc(N2CCN(C)CC2)c2ccccc2n1,inactive
8,O=C(CCN1c2ccccc2Sc2ccccc21)Nc1ccccc1,inactive
9,CN(c1ccccc1)S(=O)(=O)c1ccc(Cl)c(C(=O)NCCc2c[nH]c3ccccc23)c1,inactive
10,COc1cccc2c(N/N=C/c3ccco3)cc(C)nc12,inactive
11,CC[C@]1(c2ccccc2OC)C(=O)N(C(=O)OC)N1C(=O)OC,inactive
12,Cc1[nH]c2ccc(C(=O)N3CCN(C)CC3)cc2c1C,inactive
13,Cc1cccc(N=Nc2c(C)[nH]n(-c3ccccc3)c2=O)c1,inactive
14,Cc1ccc(S(=O)(=O)c2nnn3c2nc(N2CCN(c4ccccn4)CC2)c2ccccc23)cc1,inactive
15,CC(C)(C)C1CCC(=NNC(=O)c2cc(-c3ccccc3)n[nH]2)CC1 (stereo unspecified),20 µM (active)
16,Cc1ccc(/C=N/NC(=O)c2cc3ccccc3cc2O)o1,1.58 µM (active)
17,CCOC(=O)c1ccc(NC(=O)Cc2cccs2)cc1,inactive
18,COc1ccc(CNC(=O)/C(C#N)=C/c2cccc(OC)c2OC)cc1,inactive
19,O=C(CCCl)Nc1ccc(S(=O)(=O)NCc2ccco2)cc1,inactive
20,COCCN1CCN(C(=O)c2cc(COc3ccc(F)cc3Cl)on2)CC1,inactive
21,CCS(=O)(=O)N1Cc2ccccc2CC1C(=O)Nc1ccc(OC)cc1OC (stereo unspecified),inactive
22,Cc1cc(=O)n2[nH]c(-c3cccc(Cl)c3)cc2n1,inactive

row,Structure (SMILES),Potency
1,Cc1ccc(S(=O)(=O)NCc2ccc(C(=O)NC3CCC(C)CC3)cc2)cc1 (stereo unspecified),inactive
2,COc1ccc(OCc2cn3c(C)cc(C)nc3n2)cc1,inactive
3,C#CCN(N(C)c1ncc(C(F)(F)F)cc1Cl)S(=O)(=O)c1ccc2ccccc2c1,inactive
4,CCN1CCN(c2cc3nc(C)n(Cc4ccccc4)c(=O)c3cc2NC(=O)c2ccccc2F)CC1,11.2 µM (active)
5,Cc1c2cnn(CC(=O)NCc3ccccn3)c(=O)c2c(C)n1Cc1ccc(Cl)cc1,inactive
6,CS(=O)(=O)c1ccc(Cl)c(NC(=O)Nc2ccccc2)c1,inactive
7,COc1ccc(-c2nnc3ccc(SCc4ccccc4)nn23)cc1,inactive
8,Cc1ccc2nc(N3C(=O)C(O)=C(C(=O)c4ccco4)C3c3cccc(O)c3)sc2c1 (stereo unspecified),inactive
9,COc1ccc(C(C[N+](=O)[O-])n2nc(C)cc2C)cc1 (stereo unspecified),10 µM (active)
10,CSCCC(NC(=O)c1ccc(=O)n(C)n1)c1nc2ccccc2[nH]1 (stereo unspecified),inactive
11,COc1ccc(-n2c(C)csc2=S)cc1,inactive
12,OC(COc1ccc(Br)cc1)CN1CCCC1 (stereo unspecified),inactive
13,COc1ccc2c(C)c(CCC(=O)NC3CC3)c(=O)oc2c1C,inactive
14,Cc1csc(=NC(=O)c2ccccc2)n1CCO,inactive
15,O=C(CCl)NNc1nc(-c2ccccc2)c2cc(Cl)ccc2n1,17.8 µM (active)
16,O=C(Cn1cnc2ccccc21)Nc1ccccc1-c1ccccc1,inactive
17,COc1cccc2cc(C(=O)NCc3ccc(C)cc3)c(=N)oc12,inactive
18,COC(=O)c1c(NC(=O)c2ccccc2F)sc2c1C(C(=O)OC)CC2 (stereo unspecified),inactive
19,COc1ccccc1OCCCC(=O)Nc1ccc2c(c1)OCCO2,inactive
20,COC(=O)CNC(=O)c1ccc(OC2CCN(C(=O)C3CC3)CC2)cc1,inactive
21,O=C(O)[C@@H]1CCCN1c1ncnc2sc3c(c12)CCC3,inactive
22,Cc1cccc(C)c1N1C(=O)CN(Cc2ccccc2)C1=S,inactive

row,Structure (SMILES),Potency
1,Cc1ccc(S(=O)(=O)c2c[nH]c3ccc(C)cc3c2=O)cc1,inactive
2,CCc1nn(CCCC(=O)Nc2ccc(C)c(C)c2)c(=O)c2cc3occc3n12,inactive
3,COC(=O)C(C)Oc1ccc2c(c1)O/C(=C\c1cccc(Br)c1)C2=O (stereo unspecified),inactive
4,O=C(NC(=S)N1CCc2ccccc21)c1ccco1,3.16 µM (active)
5,S=C(NCCC1=CCCCC1)Nc1ccccc1,5.62 µM (active)
6,CCOC(=O)N1CCN(C(=O)COc2ccc(Cl)cc2C)CC1,inactive
7,COc1ccc(OC)c(NC(=O)CN(C)CCOc2ccc(Br)cc2)c1,inactive
8,Cc1ccc(SC(CC(=O)c2ccc(C(C)(C)C)cc2)C(=O)O)cc1 (stereo unspecified),5.01 µM (active)
9,Cc1cc(NC(=O)CCN2CCN(Cc3ccccc3)CC2)ccc1Br,inactive
10,Cc1cccc(C(=O)Nc2ccc(Oc3cnccn3)cc2)c1,inactive
11,CCc1cc(-c2n[nH]c(=S)n2CC(C)C)cs1,11.2 µM (active)
12,Cc1cc(C)nc(N/N=C/c2c(CO)cnc(C)c2O)n1,inactive
13,C[C@H](C(=O)CC(=O)OC(C)(C)C)[C@H](O)c1ccc(C(F)(F)F)cc1,inactive
14,O=C(Nc1nnc(-c2ccccc2)o1)c1cc(-c2cccs2)nc2ccccc12,1 µM (active)
15,CC1=C(C(N)=O)C(c2ccc3c(c2)OCO3)n2nc(-c3cccc(C)c3)nc2N1 (stereo unspecified),20 µM (active)
16,COc1ccc(CNC(=O)C(=O)NCC2OCCN2C(=O)c2ccc(OC)cc2)cc1 (stereo unspecified),inactive
17,Cc1ccc(Oc2ccc(N)cc2)cc1,inactive
18,CC(=O)N1c2ccc(S(=O)(=O)N3CCCC(C(=O)Nc4cccc(Cl)c4)C3)cc2CC1C (stereo unspecified),inactive
